This passage reports outcome and AC50 results from PubChem BioAssay (EPA / NIEHS).

Inconclusive results are not listed. More than one record can exist for a structure, and the calls need not agree. The source made the active and inactive calls. The calls were made as follows: active = hit-call score of the fitted dose curve at least 0.9, where 1 is the maximum; inconclusive = response in the unintended direction; inactive = score below 0.9.

The nature of the experiment: CCTE_Shafer_MEA_dev_bursting_electrodes_number: CCTE's Neural Network Formation Assay for Number of Bursting Electrodes, Shafer Lab (AID 2284043). The method, then:
CCTE_Shafer_MEA_dev assay is conducted using Axion Biosystems 48 well microelectrode array (MEA) plates and Maestro recording system. Each well of the MEA plate contains a grid of 16 microelectrodes embedded in the culture surface. Electrically active cells, such as neurons, can be cultured over the electrodes, and electrical activity in these cells can be recorded extracellularly. The spontaneous firing of neurons is captured from each electrode on a microsecond timescale providing both temporally and spatially precise data. […] The CCTE_Shafer_MEA_dev assay uses primary cultures of rat cortical neurons. Recordings are made on days post-plating 5, 7, 9 and 12. As these cultures mature over time, neural networks develop functional activity and form cohesive networks in which electrical activity can be highly coordinated. CCTE_Shafer_MEA_dev_bursting_electrodes_number is 1 of 19 assay components of the CCTE_Shafer_MEA_dev assay. It measures the number of electrodes in a well with a burst rate of at least 1 burst (temporally-clustered group of action potential firing) every 2 minutes during a recording in a microelectrode array (MEA) using Axion Biosystems Maestro 768 channel amplifier with the AxIS adaptive spike detector. To collapse across multiple recordings made on days post-plating 5, 7, 9 and 12, the trapezoidal area-under-the-curve of the component is calculated.Data from the assay component CCTE_Shafer_MEA_dev_bursting_electrodes_number was analyzed into 1 assay endpoint. This assay endpoint, CCTE_Shafer_MEA_dev_bursting_electrodes_number, was analyzed in the negative analysis fitting direction relative to DMSO as the negative control and baseline of activity. Using a type of functional reporter, gain or loss-of-signal activity can be used to understand electrical activity.
On the day prior to culture, each well was coated thoroughly with 150 uL of 0.05% polyethyleneimine (PEI, Sigma Cat P3143) in 50 mM HEPES (Sigma Cat H7523) at a pH of 8. The plate was incubated at 37C for one hour. PEI was rinsed out with 500 uL of sterile water three times. Plates were stored at 4C until the day of culture. This culture was plated at a seeding density of 1.5 x 10^5 cells/well on a 48-well MEA plate, prepared as described above. Cells were administered via a 25 uL media/laminin ([…]; Sigma Cat L2020-1MG) drop directly onto the microelectrode array, as adding the cells with the laminin results in better attachment than pre-coating with laminin. After 2 hours, an additional 475 uL of cortical media was added and the cells returned to the incubator. Exposure starts at day 0 of plating and is continued over twelve days of network development until the experiment is terminated. Cells are fed with fresh medium on DIV 5 and 9, following the recordings on those days. The entire volume of media in the well is exchanged and any vehicle or compound treatment is renewed. Complete details are found in OP-NHEERL/ISTD/SBB/TJS/2015-03-r0 (available on request, email shafer.tim@epa.gov). Measurement of the electrical activity is non-invasive, and recordings can be made from the same plate over multiple different days of the culture. In cortical neurons, this allows for the measurement of extracellular action potentials over the period during which networks form in the MEA plate.
Consider `O=CC(F)(F)C(F)(F)C(F)(F)C(F)F`, for which the compound was classed as inactive.

In general, AC50 refers to the concentration at which the activity in the assay is half-maximal. Regarding `Nc1ccn([C@@H]2O[C@H](CO)[C@@H](O)C2O)c(=O)n1` (some centres undefined), the concentration at half-maximal activity (AC50) is 333 nM (active).

As to `CC(=O)Nc1ccc(O)cc1`, the AC50 was 82.4 nM (active) and the compound was classed as inactive.

With `O=C(F)C(F)(F)C(F)(F)C(F)(F)C(=O)F`, the compound was called inactive.

Regarding `O=C(OC(=O)C(F)(F)C(F)(F)F)C(F)(F)C(F)(F)F`, the result was inactive.

On to `O=C(C=C(O)C(F)(F)F)C(F)(F)F`, for which the compound was classed as inactive.

`FCOC(C(F)(F)F)C(F)(F)F`: the outcome was inactive.

On to `O=C(O)CCC(F)(F)C(F)(F)C(F)(F)C(F)(F)C(F)(F)F`, for which the compound was classed as inactive.

As for `O=P(O)(O)CCC(F)(F)C(F)(F)C(F)(F)C(F)(F)C(F)(F)C(F)(F)C(F)(F)C(F)(F)F`, the AC50 was 2390 nM (active).

As to `CN(CCO)S(=O)(=O)C(F)(F)C(F)(F)C(F)(F)C(F)(F)C(F)(F)C(F)(F)C(F)(F)C(F)(F)F`, the call was inactive.

For `COC(=O)C(F)(F)C(F)(F)C(F)(F)F`, the call was inactive.

Take `CC(C)c1c(C(=O)Nc2ccccc2)c(-c2ccccc2)c(-c2ccc(F)cc2)n1CC[C@@H](O)C[C@@H](O)CC(=O)O`: the AC50 is 9.22 nM (active).

With `O=C1NS(=O)(=O)c2ccccc21`, the outcome was inactive.

With `OCC(F)(F)C(F)(F)C(F)(F)C(F)(F)C(F)(F)C(F)(F)C(F)(F)C(F)(F)C(F)(F)C(F)(F)C(F)(F)F`, the AC50 is 6730 nM (active) and the compound was called inactive.

For the compound `O=CC(F)(F)C(F)(F)C(F)(F)F`, the compound was classed as inactive.

On to `C=CC(F)(F)C(F)(F)C(F)(F)C(F)(F)F`, for which the compound was classed as inactive.

On to `CN(Cc1cnc2nc(N)nc(N)c2n1)c1ccc(C(=O)N[C@@H](CCC(=O)O)C(=O)O)cc1`, for which the AC50 is 20.9 nM (active).

In the case of `O=C(F)C(F)(F)C(F)(F)C(F)(F)C(F)F`, the compound was called inactive.

On to `O=C(CC(=O)C(F)(F)C(F)(F)C(F)(F)F)c1cccs1`, for which the AC50 is 8130 nM (active).

Turning to `NC(C(F)(F)F)C(F)(F)F`, the outcome was inactive.

For `CN(C)CCOC(c1ccccc1)c1ccccc1`, the AC50 is 4330 nM (active).

For `O=C(CCCN1CCC(O)(c2ccc(Cl)cc2)CC1)c1ccc(F)cc1`, the AC50 was 1650 nM (active).
